Only some compounds are listed: those with a hit (about 7.8% of all), similar ones and a draw of the others.
PostGolgi ctrl – growth of the yeast control strain, post-Golgi counter-screen; efflux-deficient yeast background strain, growth absorbance A615, 16 h; inhibition, % at 10 µM; hit rate 5% among 98,000
sEH activator – increases human soluble epoxide hydrolase activity. purified human sEH enzymatic activity, activator screen. activation, % at 2 µM. hit rate 0.04% among 91,000; in the data active means activation above about 37%
Target sequence (P34913 whole entry, looked up): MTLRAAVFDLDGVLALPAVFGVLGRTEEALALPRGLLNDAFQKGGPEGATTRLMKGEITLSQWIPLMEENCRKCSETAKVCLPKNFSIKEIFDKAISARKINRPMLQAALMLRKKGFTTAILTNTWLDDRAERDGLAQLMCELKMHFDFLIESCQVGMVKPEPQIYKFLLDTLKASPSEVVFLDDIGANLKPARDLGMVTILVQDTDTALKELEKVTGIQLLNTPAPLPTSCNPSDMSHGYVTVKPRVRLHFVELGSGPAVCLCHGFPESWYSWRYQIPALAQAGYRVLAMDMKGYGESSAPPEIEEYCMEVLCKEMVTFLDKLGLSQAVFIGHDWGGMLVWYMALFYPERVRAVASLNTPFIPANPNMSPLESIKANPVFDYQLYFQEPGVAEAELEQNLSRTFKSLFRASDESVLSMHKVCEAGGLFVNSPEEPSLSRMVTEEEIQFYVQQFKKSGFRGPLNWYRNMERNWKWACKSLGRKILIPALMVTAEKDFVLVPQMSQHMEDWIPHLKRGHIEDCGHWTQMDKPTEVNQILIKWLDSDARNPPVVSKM
Cav32 inh – blocks human Cav3.2 T-type calcium channel; hit rate 4% among 100,000; AID 449739; B-score at 10 µM; Cav3.2-expressing cells, Fluo-4 calcium fluorescence FDSS; stronger effect = lower value;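 active means single-dose well whose peak fluorescence ratio is a statistical outlier from its plate by either plate-standardised score or position-corrected B-score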
PostGolgi yeast – growth inhibition of a yeast mutant, post-Golgi transport screen; post-Golgi transport phenotypic cell assay; inhibition, % at 10 µM; hit rate 0.9% among 98,000;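 further: yeast cells grown in 1536-well plates; yeast grown about 18 h at 30C before absorbance read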
sEH inhibitor – inhibitors of human soluble epoxide hydrolase | hit rate 0.34% among 91,000 | AID 707 | inhibition, % at 2 µM | P34913 | recombinant human sEH enzymatic activity assay; in the data active means inhibition above about 80%
Of the large screens only hits and unclear results are named; the others gave an inactive call. Unless noted, no stated cut-off is given here; in the data, active means inhibition above about 30%; inactive means the rest.

C=C(C)Cn1c(SCC#N)nc2ccccc2c1=O	none (no result: Cav32 inh)
Cc1cc(=O)oc2c1ccc1oc(/C(=N/O)c3ccccc3)c(C)c12	PostGolgi ctrl 35.0
c1ccc2c(c1)oc1c(Nc3ccc(CN4CCOCC4)cc3)ncnc12	PostGolgi yeast 56
CC(C)[C@H](NC(=O)NC1CCCC1)C(=O)O	none
COc1ccc(CCNC(=O)N2c3ccccc3Sc3ccccc32)cc1	Cav32 inh -5.92 (no result: PostGolgi ctrl, PostGolgi yeast)
Cc1cccc(S(=O)(=O)Nc2ccc(C)c3c2OC(C)(C)C3)c1	none
CCCCCCCCCC(=O)N/N=C/c1ccc(C)s1	PostGolgi ctrl 33
CC1(C)CC(=O)C2=C(C1)OC1=C(C(=O)CC(C)(C)C1)C2c1ccc(O)cc1O	Cav32 inh -4.69
CCOC(=O)c1nnc(-c2cccs2)nc1Oc1ccc(Cl)cc1	PostGolgi ctrl 47.1
CCc1nc(NCCN2CCOCC2)c(C#N)c2c1CCCC2	none
CCN(CC)CCNc1nc2cc(OC)c(OC)cc2c2nc(-c3ccccc3)nn12	none
CN1CCN(c2cc(=O)n(Cc3ccc(F)cc3)c(=O)[nH]2)CC1	none (no result: sEH activator, sEH inhibitor)
Cc1ccc(C(=O)CC2(O)C(=O)N(Cc3ccc4c(c3)OCO4)c3ccccc32)cc1 (stereo not given)	Cav32 inh -7.5
COc1ccc(C2=NOC(c3nnc(-c4ccccc4)o3)C2)cc1 (stereo not given)	none (no result: PostGolgi ctrl, sEH activator, PostGolgi yeast, sEH inhibitor)
O=C(Nc1c2c(nn1-c1ccc(F)cc1)CSC2)c1ccc(S(=O)(=O)N2CCOCC2)cc1	Cav32 inh -5.6
CCc1ccc(C2=NN(c3ccc(S(N)(=O)=O)cc3)C(c3ccc(F)cc3)C2)cc1 (stereo not given)	PostGolgi ctrl 91
O=c1cc(N2CCN(c3ccccc3)CC2)[nH]c(=O)n1Cc1ccc(F)cc1	Cav32 inh -6.1
Oc1ccccc1-c1cc(-c2ccco2)[nH]n1	PostGolgi ctrl 30
COc1cccc(C(=O)/C=C/Nc2ccc(S(=O)(=O)Nc3cccc(C(C)=O)c3)cc2)c1	PostGolgi ctrl 42.5 (no result: Cav32 inh)
COc1ccc(C(=O)N/N=C/c2ccc3cccc(OCc4ccccc4)c3n2)cc1	none
CC(NC(=O)C1CCCC1)c1ccc2c(c1)OCCO2 (stereo not given)	none
O=C(O)C1CCC(=O)N1Cc1ccccc1Cl (stereo not given)	PostGolgi ctrl 30.2 (no result: sEH activator, sEH inhibitor)
COc1cc(OC)c(NC2c3ccccc3C(=O)N2c2cc(C)ccn2)cc1Cl (stereo not given)	PostGolgi ctrl 33.0 (no result: sEH activator, sEH inhibitor)
O=C(O)CSC1CC(=O)N(c2ccc(Cl)cc2)C1=O (stereo not given)	none (no result: PostGolgi ctrl, sEH activator, PostGolgi yeast, sEH inhibitor)
Nc1cc2c(cc1C(=O)c1ccc(Cl)cc1)OCCO2	none
O=C(CN1CCCN(S(=O)(=O)c2ccc(F)cc2)CC1)Nc1ccccc1Br	PostGolgi ctrl 41
Cc1ccc(C)c(NS(=O)(=O)c2cc(C(=O)N3CCc4ccccc4C3)ccc2Cl)c1	PostGolgi ctrl 70.6, PostGolgi yeast 103.9
O=C1CCCCCN1C(=O)c1cccc(C(=O)N2CCCCCC2=O)c1	none (no result: sEH activator, sEH inhibitor)
O=c1nc(NCc2ccccc2Cl)cn[nH]1	none
COc1ccc2nc(NC(=O)C3CCN(S(=O)(=O)c4cccs4)CC3)sc2c1	PostGolgi ctrl 37
COc1ccc(C(=O)COC(=O)C(CCCCN2C(=O)C3C4C=CC(C4)C3C2=O)N2C(=O)C3C4C=CC(C4)C3C2=O)cc1 (stereo not given)	Cav32 inh -3.68 (no result: PostGolgi ctrl, PostGolgi yeast)
COc1ccccc1-c1cn(S(=O)(=O)c2ccc(F)cc2)nc1N	none
CN(C)/C=N/c1c(C(=O)NCc2ccccc2)nnn1Cc1ccccc1	none
CC(C)c1cn(C2OC(COC(=O)c3ccccc3)C(OC(=O)c3ccccc3)C2OC(=O)c2ccccc2)c(=O)[nH]c1=O (stereo not given)	none (no result: PostGolgi ctrl, sEH activator, PostGolgi yeast, sEH inhibitor)
Cc1ccc2c(c1)C1(OCCO1)C(=O)N2	none
CCC(=O)N1CCc2cc(S(=O)(=O)NCCCN(CC)Cc3ccccc3)ccc21	none
CN1C(=O)N(c2ccccc2)C(Nc2nncs2)C1(C)C (stereo not given)	none (no result: sEH activator, Cav32 inh, sEH inhibitor)
Cc1cccc(-n2nc3c(c2NC(=O)c2ccc(S(=O)(=O)N4CCOCC4)cc2)CSC3)c1C	none (no result: Cav32 inh)
Cn1cc(C(=O)c2ccc(Cl)cc2Cl)cc1C(=O)N/N=C(\N)COc1cccc(C(F)(F)F)c1	Cav32 inh -8.4
Cc1cc(C)c(C)c(S(=O)(=O)NCc2ccc(C(=O)N3CCCCC3)cc2)c1C	none (no result: PostGolgi ctrl, PostGolgi yeast)
C=C(C)C1Cc2c(C)nn(-c3cc(C)c4ccccc4n3)c2C1 (stereo not given)	none (no result: PostGolgi ctrl, Cav32 inh, PostGolgi yeast)
Clc1ccc(OCc2nnc(SCc3nc4ccccc4[nH]3)n2Cc2ccco2)cc1	PostGolgi ctrl 57, Cav32 inh -8.5, PostGolgi yeast 56
CC1=C(C(=O)OCC2CCCO2)C(c2ccncc2)C2=C(CC(C)(C)CC2=O)N1 (stereo not given)	none
CCN1C(=O)N(S(=O)(=O)c2ccc(C)cc2)[C@@H](c2ccccc2)C(C(=O)OC)=C1C	none (no result: PostGolgi ctrl, sEH activator, PostGolgi yeast, sEH inhibitor)
Cc1cc(C)n(C(=O)C23CC4CC(CC(C4)C2)C3)n1	Cav32 inh -5.6
COc1ccc(OC)c(NC(=O)Cc2coc3ccc(C)cc23)c1	none
COc1ccc(Cl)cc1N1C(=O)C2CCCN2C1c1sccc1C (stereo not given)	none (no result: sEH activator, sEH inhibitor)
CCOc1ccccc1-c1nnc(SCC(=O)Nc2ccccc2)o1	PostGolgi ctrl 43.3
CCCC(O)(c1ccc(Cl)cc1)C(CN1CCOCC1)c1ccccc1 (stereo not given)	PostGolgi ctrl 50
CCCCn1c(SCC(=O)NCc2ccccc2)nc2ccc(N3CCOCC3)cc2c1=O	PostGolgi ctrl 35
O=S(=O)(c1ccc(F)cc1)N1CCC(N2CCCCCC2)CC1	none
Cc1cc(C(=O)Nc2ccccc2C(F)(F)F)no1	none
COC(=O)CCN(C(C)=O)c1ccc(N)cc1	PostGolgi ctrl 40
CCOc1ccccc1N1CCN(CC(=O)Nc2nnc(CC)s2)CC1	none
COc1ccc(-n2c(Cc3cccn3C)nnc2SCC(=O)Nc2ccc(C(C)=O)cc2)cc1	Cav32 inh -8.4
C=C(C)CSc1nnc(-c2ccccc2)n1N	none (no result: Cav32 inh)
CC(C)(C)NS(=O)(=O)c1ccc(NS(C)(=O)=O)cc1	none
C=CCn1c(SCn2nnc3ccccc3c2=O)nnc1C1CCCCC1	PostGolgi ctrl 32
Cc1ccc(NC(=O)CS(=O)Cc2nc(-c3ccc(C)cc3)oc2C)cc1 (stereo not given)	Cav32 inh -4.6
Cc1ccc(CN2CCNC(=O)C2CC(=O)O)o1 (stereo not given)	none
O=C(NCCC1=CCCCC1)C1CCCN(S(=O)(=O)c2ccc(F)cc2)C1 (stereo not given)	none
Oc1ccc(Cl)cc1-c1cc(-c2cccc(Br)c2)n[nH]1	PostGolgi ctrl 54.1
Cc1onc(-c2ccccc2Cl)c1C(=O)N/N=C(\N)COc1ccc(Cl)cc1	none (no result: Cav32 inh)
C=CCn1c2ccccc2c2nnc(SCN3C(=O)c4ccccc4C3=O)nc21	PostGolgi yeast 39
CCC/C=C1/CCCOC(C(=O)NCc2ccccc2)(C(F)(F)F)C1 (stereo not given)	none (no result: PostGolgi ctrl, sEH activator, PostGolgi yeast, sEH inhibitor)

Screening results as filed in PubChem.
